Measurements from PubChem BioAssay AID2284105 (EPA ToxCast).
Records with an inconclusive call do not appear. The source made the active and inactive calls. How the source made its calls: active means hit-call score of the fitted dose curve at least 0.9, where 1 is the maximum; inconclusive means response in the unintended direction; inactive means score below 0.9.

Molecular target: human Monoamine Oxidase A (MAO-A), MAOA (gene 4128) (UniProt P21397)
Experiment: ERF_FR_ENZ_hMAOA: Eurofins (ERF) Enzymatic LeadHunter Assay for human Monoamine Oxidase A (MAO-A)
Experimental: ERF_FR_ENZ_hMAOA is a biochemical, single-readout assay that uses extracted gene-proteins in a cell-free assay. Measurements were taken 0.33 hour after chemical dosing in a 96-well plate. See Monoamine Oxidase A (MAO-A) Human Enzymatic Assay, Cerep.ERF_FR_ENZ_hMAOA is an assay component calculated from the ERF_FR_ENZ_hMAOA assay. It is designed to measure enzyme activity using a type of enzyme reporter as detected by fluorescence intensity with spectrophotometry technology.Data from the assay component ERF_FR_ENZ_hMAOA was analyzed at the assay endpoint, ERF_FR_ENZ_hMAOA, in the positive analysis fitting direction relative to DMSO as the negative control and baseline of activity. Using a type of enzyme reporter, loss-of-signal activity can be used to understand changes in enzymatic activity as they relate to gene MAOA. To generalize the intended target to other relatable targets, this assay endpoint is annotated to the […] intended target family, where the subfamily is monoamine oxidase.
Human cells are incubated for 45 minutes at room temprature with Kynuramine, diHCl at 350 uM as sunstrate. Test Sample Requirements: Minimum for 1) Screen: 60 ul of 10 mM stock -OR- 1 mg (pre-weighed) for 10 uM final testing. 2) Dose Response: 90 ul of 10 mM stock -OR- 1 mg (pre-weighed) for a top concentration at 10 uM.

Chain of human Monoamine Oxidase A (MAO-A), MAOA (gene 4128) (P21397 whole entry, looked up): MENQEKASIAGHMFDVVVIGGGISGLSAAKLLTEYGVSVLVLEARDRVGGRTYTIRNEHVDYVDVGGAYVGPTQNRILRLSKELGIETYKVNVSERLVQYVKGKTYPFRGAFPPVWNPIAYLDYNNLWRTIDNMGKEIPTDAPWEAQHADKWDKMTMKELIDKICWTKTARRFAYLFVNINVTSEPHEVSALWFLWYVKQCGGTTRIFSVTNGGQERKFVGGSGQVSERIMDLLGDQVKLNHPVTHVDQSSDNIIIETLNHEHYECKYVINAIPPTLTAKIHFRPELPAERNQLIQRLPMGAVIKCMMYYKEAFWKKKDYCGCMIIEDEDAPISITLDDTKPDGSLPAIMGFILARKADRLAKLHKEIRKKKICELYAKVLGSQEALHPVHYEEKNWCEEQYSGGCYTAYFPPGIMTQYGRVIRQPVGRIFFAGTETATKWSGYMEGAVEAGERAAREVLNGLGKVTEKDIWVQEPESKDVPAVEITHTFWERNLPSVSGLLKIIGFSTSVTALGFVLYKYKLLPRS

SMILES | outcome
COc1cc(CCC(=O)CC(=O)CCc2ccc(O)c(OC)c2)ccc1O | inactive
COc1cc(/C=C/C(=O)CC(=O)/C=C/c2ccc(O)c(OC)c2)ccc1O | inactive
